The values that follow come from PubChem BioAssay (Tox21).

Values without a mark were called inactive. Records with an inconclusive call do not appear. The source made the active and inactive calls. Calls come from the whole dose curve; as a rule, active = well fitted curve in the direction sought with a large enough effect in the repeat runs; inconclusive = weak or mixed curves; inactive = no such curve, though single readings can be large; an effect the other way counts as inactive or inconclusive.

Assay [1] can be described thus: A CellTox Green Cytotoxicity Assay to monitor cytotoxicity in HEK293 cells - 40 hour (AID 1224871). Note: nearly all actives have a fitted effect of over 45% in size. The method in brief:
(§1)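 Dead-cell fluorescence measured kinetically: asymmetric cyanine dye, HEK293, 600 cells/well, 5 h settle, 23 nL cpd/DMSO, 37 C, reads 0–40 h every 8 h.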

A short description of assay [2]: qHTS RealTime-Glo MT Cell Viability Assay in HepG2 cells - 8 hour (AID 1224873). Note: nearly all actives have a fitted effect of over 55% in size. The method in brief:
(§2)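 Real-time viability: cells seeded at 600 per well together with NanoLuc and cell-permeant prosubstrate, compounds added after 5 h incubation. Luminescence tracked at 0, 8, 16, 24, 32 and 40 h of exposure.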

A short description of assay [3]: A CellTox Green Cytotoxicity Assay to monitor cytotoxicity in HEK293 cells - 24 hour (AID 1224875). Note: series mostly up to about 77 µM; nearly all actives have a fitted effect of over 45% in size. The gist of the method: as §1
Assay [4] is described as follows: A CellTox Green Cytotoxicity Assay to monitor cytotoxicity in HepG2 cells - 16 hour (AID 1224876). Note: nearly all actives have a fitted effect of over 45% in size. The method in brief: (§3)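 First, HepG2 cells (600/well) mixed with reagent were plated; second, after 5 h at 37 C they received compounds via pintool; third, fluorescence was measured at 0 h through 40 h at 8 h intervals.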
Assay [5] can be described thus: A CellTox Green Cytotoxicity Assay to monitor cytotoxicity in HepG2 cells - 24 hour (AID 1224878). Note: nearly all actives have a fitted effect of over 45% in size. Note: potency is the fitted concentration of half-maximal effect. The method in brief: as §3
Assay [6] is described as follows: A CellTox Green Cytotoxicity Assay to monitor cytotoxicity in HepG2 cells - 40 hour (AID 1224879). Note: nearly all actives have a fitted effect of over 40% in size. Note: potency is the fitted concentration of half-maximal effect. The gist of the method:
as §3

Assay [7] in a line: A CellTox Green Cytotoxicity Assay to monitor cytotoxicity in HEK293 cells - 32 hour (AID 1224881). Note: nearly all actives have a fitted effect of over 40% in size. The method in brief: as §1
Assay [8] can be described thus: A CellTox Green Cytotoxicity Assay to monitor cytotoxicity in HepG2 cells - 0 hour (AID 1224882). Note: nearly all actives have a fitted effect of over 35% in size. The gist of the method:
as §3

A short description of assay [9]: A CellTox Green Cytotoxicity Assay to monitor cytotoxicity in HepG2 cells - 32 hour (AID 1224883). Note: nearly all actives have a fitted effect of over 50% in size. Note: potency is the fitted concentration of half-maximal effect. The gist of the method: as §3
Assay [10] is described as follows: A CellTox Green Cytotoxicity Assay to monitor cytotoxicity in HEK293 cells - 8 hour (AID 1224884). Note: nearly all actives have a fitted effect of over 35% in size. The method in brief: as §1
The nature of assay [11]: A CellTox Green Cytotoxicity Assay to monitor cytotoxicity in HEK293 cells - 16 hour (AID 1224888). Note: nearly all actives have a fitted effect of over 35% in size. The method in brief: as §1
Assay [12] in a line: qHTS RealTime-Glo MT Cell Viability Assay in HepG2 cells - 0 hour (AID 1224889). Note: nearly all actives have a fitted effect of over 50% in size. Note: potency is the fitted concentration of half-maximal effect. The gist of the method:
(§4)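 qHTS, HepG2, 600 cells/well, RealTime-Glo (NanoLuc + prosubstrate) added with cells; 5 h preincubation; DMSO compound addition; 37 C; luminescence at 0/8/16/24/32/40 h.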

A short description of assay [13]: qHTS RealTime-Glo MT Cell Viability Assay in HepG2 cells - 40 hour (AID 1224870). Note: nearly all actives have a fitted effect of over 50% in size. The gist of the method: as §2
A short description of assay [14]: qHTS RealTime-Glo MT Cell Viability Assay in HEK293 cells - 40 hour (AID 1224874). Note: nearly all actives have a fitted effect of over 50% in size. Note: potency is the fitted concentration of half-maximal effect. The conditions noted are these: RealTime-Glo luminescence; max response: hits give low values. The gist of the method: (§5)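 600 HEK293 cells per well, dispensed already mixed with RealTime-Glo MT reagents. Compound dosing came 5 h later. The same wells were read for luminescence at 0, 8, 16, 24, 32 and 40 h of exposure at 37 C.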

Assay [15] in a line: qHTS RealTime-Glo MT Cell Viability Assay in HepG2 cells - 16 hour (AID 1224885). Note: nearly all actives have a fitted effect of over 50% in size. The gist of the method:
as §4

Assay [16] is described as follows: qHTS RealTime-Glo MT Cell Viability Assay in HEK293 cells - 24 hour (AID 1224886). For activity change, negative = cytotoxicity: top concentration of the series differs between compounds. Note: nearly all actives have a fitted effect of over 50% in size. Note: potency is the fitted concentration of half-maximal effect. The gist of the method: (§6)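 Assay medium contained NanoLuc luciferase plus cell-permeant prosubstrate, added with HEK293 cells at 600 cells/well. After 5 h at 37 C/5% CO2 compounds were added; plates stayed at 37 C for 40 h with serial luminescence reads.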
Assay [17] can be described thus: qHTS RealTime-Glo MT Cell Viability Assay in HEK293 cells - 8 hour (AID 1224887). For activity change, negative = cytotoxicity: top concentration of the series differs between compounds. Note: nearly all actives have a fitted effect of over 50% in size. Note: potency is the fitted concentration of half-maximal effect. The method in brief:
as §5

A short description of assay [18]: qHTS RealTime-Glo MT Cell Viability Assay in HEK293 cells - 0 hour (AID 1224880). The method in brief:
as §5

Assay [19] can be described thus: qHTS RealTime-Glo MT Cell Viability Assay in HepG2 cells - 32 hour (AID 1224877). Note: nearly all actives have a fitted effect of over 55% in size. The method in brief: as §4
A short description of assay [20]: qHTS RealTime-Glo MT Cell Viability Assay in HEK293 cells - 16 hour (AID 1224872). The gist of the method:
as §6
% is set by controls: 0 for no effect and ±100 for the full control effect.

As to `C1CCCCCCCCCCC1`, the cytotoxicity increase in assay [1] is -40.6% [at 15.8 µM]; in assay [4], -3.96% [at 15.8 µM]; in assay [6] it was -12.7% [at 15.8 µM]; in assay [7], -37.3% [at 15.8 µM]; in assay [9] it was -10.5% [at 15.8 µM]; in [10] it was -28.5% [at 15.8 µM]. In addition, in assay [2], the viability change, negative = cytotoxic is -9.68% [at 15.8 µM]. Moreover, the activity change in [3] is -35.9% [at 15.8 µM, hits give high values]; in assay [11], -33.7% [at 15.8 µM, hits give high values]. Moreover, the cytotoxicity in assay [5] is -7.04% [at 15.8 µM]; in assay [8], -1.21% [at 15.8 µM]. Also, the activity change, negative = cytotoxicity in assay [12] was -19.7% [at 15.8 µM].

`CC(C)CCCC(C)NCCC(C)C` (stereo not given): the Potency entry in assay [13], in assay [1], in [3], in assay [4], in assay [5] and in assay [6] was “inactive” throughout. Moreover, the Potency result in [7], in assay [8], in assay [9], in assay [10], in [16] and in assay [17] was “inactive” throughout. The Potency result in assay [12] is “inactive”. The result in assay [2] and in assay [15] was inactive. Also, in [14], the max response is 0.252%.

Turning to `c1cc(CN2CCCCC2)cc(OCCCNc2nc3ccccc3s2)c1`, the Potency entry in assay [1], in [7], in [8], in assay [10], in [11] and in assay [12] was “inactive” throughout. In addition, the result in assay [2] and in assay [18] was inactive. Moreover, the Potency in assay [14] was 9.52 µM (active); in [5], 26.8 µM (active); in [6], 23.9 µM (active); in assay [9] it was 23.9 µM (active); in assay [16] it was 9.52 µM (active); in assay [17], 9.52 µM (active).

Take `C/C=C1\C(=O)C[C@H]2[C@@H]3CCC4=CC(=O)CC[C@]4(C)[C@H]3CC[C@]12C`: the Potency result in assay [13], in assay [3], in assay [4], in assay [19], in assay [5] and in [6] was “inactive” each time. The Potency entry in [8], in [9], in assay [10] and in assay [11] was “inactive” throughout. Also, the result in assay [2] and in assay [15] was inactive. Besides, the Potency is 21.4 µM (active) in [14] and 7.61 µM (active) in [12].

As for `CC(C)[N+](C)(C)CC(O)COc1cccc2ccccc12` (stereo not given), the Potency result in assay [1], in assay [20], in assay [3], in assay [4], in assay [5] and in assay [6] was “inactive” each time. In addition, the Potency entry in assay [7], in assay [9], in assay [10], in assay [16], in assay [17] and in assay [11] was “inactive” throughout. The Potency result in assay [12] was “inactive”. Further, the compound was classed as inactive in assay [2], in assay [18] and in [15]. Besides, the max response in assay [14] was 6.37%.

For `CC(C)c1cccc(C(C)C)c1N`, the Potency result in assay [13], in [19], in assay [8], in assay [10], in [16] and in assay [17] was “inactive” in each case. Also, the Potency entry in assay [11] and in [12] was “inactive” throughout. Besides, the call in assay [2], in assay [18] and in [15] was inactive. Moreover, in assay [14], the max response was -0.332%.

Turning to `c1ccc(CCCc2ccccn2)cc1`, the Potency result in assay [13], in assay [20], in assay [4], in assay [5], in assay [6] and in assay [9] was “inactive” throughout. Also, the Potency result in assay [10], in [16], in [17], in [11] and in assay [12] was “inactive” each time. Further, the outcome in [2], in [18] and in assay [15] was inactive. Also, in [14], the max response was -0.97%.

Take `OCC(CO)(CO)COCC(CO)(CO)CO`: the Potency result in [1], in assay [20], in assay [3], in [4], in [5] and in [6] was “inactive” each time. Moreover, the Potency result in assay [7], in assay [9], in assay [10], in [16], in [17] and in [11] was “inactive” each time. The Potency entry in assay [12] is “inactive”. Further, the outcome in assay [2], in assay [18] and in assay [15] was inactive. Besides, in [14], the max response is 9.54%.

As to `CC(C)COC(=O)C(C)C`, the Potency entry in assay [13], in assay [1], in [3], in [4], in assay [19] and in assay [5] was “inactive” throughout. Moreover, the Potency result in assay [6], in assay [7], in [8], in assay [9], in assay [10] and in assay [16] was “inactive” in each case. In addition, the Potency entry in assay [17], in [11] and in assay [12] was “inactive” in each case. The compound was called inactive in assay [2], in assay [18] and in assay [15].
